About 4,000 (93%) of roughly 4,300 compounds were called active. The set was probably picked from earlier hits. Not all results are given here. Unmarked numbers belong to inactive results.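 Rule for the calls: active = inhibition above its plate's cutoff, the mean test-well inhibition plus 3 SD (cut at about 4.8% in these data); inactive = the rest.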

The nature of the assay: DNA CAG/GTC dye complex inhibitors – biochemical, fluorescence, TO-PRO-1 dye, d(CAG) DNA oligo, counter-screen for rCAG RNA repeat binder project (AID 652068).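 Note: 0% = DNA dye mix with DMSO and 100% = 100 µM mitoxantrone; hits displace the dye from DNA and so lower well fluorescence.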 As to conditions: d(CAG) DNA oligo TO-PRO-1 dye displacement, at 3 µM, hits give high values.
As for `O=C1CC(=O)N(Cc2ccccc2)C(=O)N1CCCCCCN1C(=O)CC(=O)N(Cc2ccccc2)C1=O`, the inhibition is 22.6% (active). The result for `O=C1NC(=O)N(c2ccccc2)C(=O)/C1=C/c1ccc([N+](=O)[O-])s1` reads 25.7% (active); that for `COc1ccc(N2C(=O)/C(=C/c3ccco3)C(=O)NC2=S)cc1`, 61.4% (active). As for `COc1cccc(N2C(=O)NC(=O)/C(=C\c3ccc([N+](=O)[O-])s3)C2=O)c1`, the figure is 19.4% (active); as for `COc1ccc2c(c1)[C@@]13CCCCC1[C@@H](C2)NCC3` (some centres not stated), -5.51%; as for `O=C1NC(=O)N(Cc2ccco2)C(=O)/C1=C\c1ccc(-c2ccc(F)cc2)o1`, 13.1% (active). The result for `CC/C(=N\NC(=O)c1ccccc1O)c1c(O)n(Cc2ccccc2)c(=O)[nH]c1=O` reads 36.7% (active).
